Measurements as given in article PMC10726135, “HNF4α isoforms regulate the circadian balance between carbohydrate and lipid metabolism in the liver”.
Whole data set: some 18,000 sequences, median “log2 normalized intensity” near 0.36, cut for the highest 2% near 7.3. Many of the other results were omitted from the sample, so the highest values are more common in it than they were.

target: T1, HNF4alpha8 (COS-7 nuclear extract) (Homo sapiens, UniProt P41235-5 1-452); assay: protein-binding microarray; COS-7 nuclear extract on double-stranded Agilent 4x180k PBM; binding buffer, salt, pH and temperature not given in the material; high values mean tight binding; conditions: chain copies: 2; label: 3' end of strand 1 on the slide; dsDNA, one strand shown
T1 sequence: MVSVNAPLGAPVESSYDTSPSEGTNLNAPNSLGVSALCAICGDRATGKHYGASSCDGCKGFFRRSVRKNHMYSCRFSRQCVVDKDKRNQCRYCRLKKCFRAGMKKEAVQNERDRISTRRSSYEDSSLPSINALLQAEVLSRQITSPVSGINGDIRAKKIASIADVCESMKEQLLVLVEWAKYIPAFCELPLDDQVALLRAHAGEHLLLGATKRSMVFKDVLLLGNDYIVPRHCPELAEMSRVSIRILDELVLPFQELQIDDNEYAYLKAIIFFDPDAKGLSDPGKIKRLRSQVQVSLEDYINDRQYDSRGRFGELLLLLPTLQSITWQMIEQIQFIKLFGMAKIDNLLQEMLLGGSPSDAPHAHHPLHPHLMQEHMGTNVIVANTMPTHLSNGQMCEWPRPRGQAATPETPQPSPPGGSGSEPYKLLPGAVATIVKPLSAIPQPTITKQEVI
Method in brief: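 The binding signal is Agilent software's gProcessedSignal after background correction and normalization. Arrays were a custom Agilent SurePrint G3 4x180k design of double-stranded ~60-nt oligonucleotides with ~44,000 test sequences in quadruplicate, probed with nuclear extracts of COS-7 cells transiently expressing a human HNF4α isoform. Scans were made at 2-µm resolution on an Agilent G2565CA scanner.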

Sequence | binding signal
GGGTCCTGGCAGCACCTGAAGAATTTGGACGCCTAGGGAGATTAGAGTATCGGTCGA | 1.76 log2 normalized intensity
CCTATGGTCTGTTCACTTGCCAAGCCTAGTGCCTAGGGAGATTAGAGTATCGGTCGA | -0.838 log2 normalized intensity
GGGCTGAGGATGAGGACTTTGGTCTTATTAGCCTAGGGAGATTAGAGTATCGGTCGA | 4.45 log2 normalized intensity
TCACACAAATGGATCTTTCTTCAAAAAGAGGCCTAGGGAGATTAGAGTATCGGTCGA | -0.0678 log2 normalized intensity
AAAGTTTCCTCTCCTGCCCTACTCCCTTAAGCCTAGGGAGATTAGAGTATCGGTCGA | 2.63 log2 normalized intensity
AATTCTCATGGAGGACTTTGGCCTTTTGTGGCCTAGGGAGATTAGAGTATCGGTCGA | 6.71 log2 normalized intensity
CTGACCTTTGCCCCCAGCCTCTCACAGTAGGCCTAGGGAGATTAGAGTATCGGTCGA | 7.53 log2 normalized intensity
GGACTGTGACCCCACCTCTCAGACAGAGCTGCCTAGGGAGATTAGAGTATCGGTCGA | 3.8 log2 normalized intensity
GGTGTGAGAGGGCAAAGGTCACAGCATTAGGCCTAGGGAGATTAGAGTATCGGTCGA | 7.08 log2 normalized intensity
CCAGAGCCTCCAAAGTCCGCTTGCCTGAGGGCCTAGGGAGATTAGAGTATCGGTCGA | -0.939 log2 normalized intensity
CCTAGGTGCTGAAGATGCAACAGTGACCCAGCCTAGGGAGATTAGAGTATCGGTCGA | 3.1 log2 normalized intensity
GGAGAGAGTTTGGCCCCAGTTCCCATGGACGCCTAGGGAGATTAGAGTATCGGTCGA | 1.45 log2 normalized intensity
GCTAGACTTGGACCAGCTTTTGGAAGGACTGCCTAGGGAGATTAGAGTATCGGTCGA | 0.0118 log2 normalized intensity
TGCTAAGTGCCATGTAATCAAACTGAACTTGCCTAGGGAGATTAGAGTATCGGTCGA | 2.1 log2 normalized intensity
TTTTGAATGACAGTGTCAGGACCTTGCTCCGCCTAGGGAGATTAGAGTATCGGTCGA | 2.73 log2 normalized intensity
CTGATGCCCTTTGGATTTAGGCAGTTTTTGGCCTAGGGAGATTAGAGTATCGGTCGA | 2.92 log2 normalized intensity
AATACTCCAGTCATTGTACAAACACATACCGCCTAGGGAGATTAGAGTATCGGTCGA | -0.533 log2 normalized intensity
AGACTGGTTTGCACAGGTTACACAGTATGTGCCTAGGGAGATTAGAGTATCGGTCGA | -0.754 log2 normalized intensity
CCGCAGTGGGAGAGCAAGGGTCAAGGGTCAGCCTAGGGAGATTAGAGTATCGGTCGA | 7.52 log2 normalized intensity
AATACTCTGAGTAAACACAGACTTTGGAATGCCTAGGGAGATTAGAGTATCGGTCGA | 4.55 log2 normalized intensity
CCTGCTTCCAGGCTTGTACCTTGACCTTCTGCCTAGGGAGATTAGAGTATCGGTCGA | 7.46 log2 normalized intensity
AACACAGGTGACCTTTGCTCCGGTTCCCAAGCCTAGGGAGATTAGAGTATCGGTCGA | 7.12 log2 normalized intensity

Sequence | binding signal
ATGACCTCTTTTAGTAACTGACTTTAACTTGCCTAGGGAGATTAGAGTATCGGTCGA | 1.03 log2 normalized intensity
TCATGGCTCACTGCACCTTGACCTCCTGGGGCCTAGGGAGATTAGAGTATCGGTCGA | 5.78 log2 normalized intensity
CCTACCAGTATGCAATGTTAGTCTGGGAAAGCCTAGGGAGATTAGAGTATCGGTCGA | -0.0207 log2 normalized intensity
TGCAGCAAAACTTTAGGACTTTGAACCTTGGCCTAGGGAGATTAGAGTATCGGTCGA | 9.2 log2 normalized intensity
TTTCTGTTTGTCTTACTGTGTTGTCGTATTGCCTAGGGAGATTAGAGTATCGGTCGA | 2.11 log2 normalized intensity
GGACTTGATCCAGGGCAAAGGTCATAATTTGCCTAGGGAGATTAGAGTATCGGTCGA | 7.95 log2 normalized intensity
AAATGAAGTGGTATCCTGCAGTCAGTCTGAGCCTAGGGAGATTAGAGTATCGGTCGA | -0.508 log2 normalized intensity
CCCTTCCTGCTTCCAGGCTTGTACCTTGACGCCTAGGGAGATTAGAGTATCGGTCGA | 3.23 log2 normalized intensity
AGGATGGGCCATGACCTTTACCCCCATTTGGCCTAGGGAGATTAGAGTATCGGTCGA | 8.39 log2 normalized intensity
TCTGCAGCAGATGGCCAGCCTTTGGACTTTGCCTAGGGAGATTAGAGTATCGGTCGA | 8.08 log2 normalized intensity
TCTGATGCCATGATAAGCAGTGTGGACTTTGCCTAGGGAGATTAGAGTATCGGTCGA | 7.54 log2 normalized intensity
CACGTGCAAAGTACAAAGTACAGAGATGGCGCCTAGGGAGATTAGAGTATCGGTCGA | 3.78 log2 normalized intensity
TCCAGATCAAGGATTTTTTCTTGGACTTTGGCCTAGGGAGATTAGAGTATCGGTCGA | 5.67 log2 normalized intensity
CAGGGTGGGGTCTCGCTGCTTCGGCCTTTGGCCTAGGGAGATTAGAGTATCGGTCGA | 1.11 log2 normalized intensity
ATTAACTAACCTTTGAACCAGATGGCCCTCGCCTAGGGAGATTAGAGTATCGGTCGA | 4.3 log2 normalized intensity
TTTCAACATTTAACTTAACCACTCAATCAGGCCTAGGGAGATTAGAGTATCGGTCGA | -0.86 log2 normalized intensity
TCACCTACTGACCTTTCTCCCTTTTCACAGGCCTAGGGAGATTAGAGTATCGGTCGA | 3.5 log2 normalized intensity
CTTTGGAACCTGCCCTCTGTCCCATGGTGTGCCTAGGGAGATTAGAGTATCGGTCGA | 2.85 log2 normalized intensity
AGAACCTGCCCATGACCTTTGGACTGTGACGCCTAGGGAGATTAGAGTATCGGTCGA | 10.2 log2 normalized intensity
ACTTTGACCTAGAAGCCAGGGACCAGGAAGGCCTAGGGAGATTAGAGTATCGGTCGA | -0.796 log2 normalized intensity
GAACATGGACTTTGAACCTCTCTTCTTTTTGCCTAGGGAGATTAGAGTATCGGTCGA | 7.93 log2 normalized intensity
CTGACATTCTCCACTTGGTGACTGTCATTTGCCTAGGGAGATTAGAGTATCGGTCGA | 0.274 log2 normalized intensity

Sequence | binding signal
TGCCAAGGAGCCTCTGCAACCTTTGCTCTCGCCTAGGGAGATTAGAGTATCGGTCGA | 6.62 log2 normalized intensity
TAATTGCCCTTTGCCCTTTGCCCAACCCTCGCCTAGGGAGATTAGAGTATCGGTCGA | 7.74 log2 normalized intensity
CCCTCTGAGTGTTTGACCTTTCACCCAGAAGCCTAGGGAGATTAGAGTATCGGTCGA | 7.2 log2 normalized intensity
TTGACCTTTGGCCAAGGGCAGTGTTTGCCCGCCTAGGGAGATTAGAGTATCGGTCGA | 6.36 log2 normalized intensity
CCTTACCTCCATTAACTAACCTTTGAACCAGCCTAGGGAGATTAGAGTATCGGTCGA | 7.58 log2 normalized intensity
CCGCAGCGCTGGTGGCTGCAAGGTTTGTGTGCCTAGGGAGATTAGAGTATCGGTCGA | 0.472 log2 normalized intensity
TAAGTGTGGGTTTAAGTAAGCCCCCTTCCCGCCTAGGGAGATTAGAGTATCGGTCGA | 4.85 log2 normalized intensity
TTGTTTACTCATGTGGTCCTAAGACTAACCGCCTAGGGAGATTAGAGTATCGGTCGA | 0.432 log2 normalized intensity
ACTGCTTACCCTGCAGTGTGACCTTTGCCTGCCTAGGGAGATTAGAGTATCGGTCGA | 8.52 log2 normalized intensity
CCTGATGACAACTGAATGTGACCTTTTGGAGCCTAGGGAGATTAGAGTATCGGTCGA | 6.26 log2 normalized intensity
TCAGGCCATTTCACCTTTGCCCTGTCAGTCGCCTAGGGAGATTAGAGTATCGGTCGA | 6.79 log2 normalized intensity
CACCTTCTTCCTAGGCAATCCCATGACCTTGCCTAGGGAGATTAGAGTATCGGTCGA | 3.52 log2 normalized intensity
ACACCTTTTCTAGCTGAGTTGACCTGTGTTGCCTAGGGAGATTAGAGTATCGGTCGA | 4.51 log2 normalized intensity
AAAGTCCATATTCTTTGTTTGGATGCCAAAGCCTAGGGAGATTAGAGTATCGGTCGA | 2.25 log2 normalized intensity
CTTATCAGCAGCTGGGGTGACTGATTGGAGGCCTAGGGAGATTAGAGTATCGGTCGA | 0.845 log2 normalized intensity
CTTCCCAGCTGCTGGTCAAAGGGCATTACTGCCTAGGGAGATTAGAGTATCGGTCGA | 5.83 log2 normalized intensity
TGAATCCTCTTTGAGTCTGGTGTTCTCTTGGCCTAGGGAGATTAGAGTATCGGTCGA | 1.65 log2 normalized intensity
GGGCCATGACCTTTACCCCCATTTGGTAATGCCTAGGGAGATTAGAGTATCGGTCGA | 7.13 log2 normalized intensity
ACCGACCTTTGGTTCCTGAACTCAAACCCCGCCTAGGGAGATTAGAGTATCGGTCGA | 3.35 log2 normalized intensity
CTAGGAAACTGACCTTTGCTCATGACTATTGCCTAGGGAGATTAGAGTATCGGTCGA | 6.61 log2 normalized intensity
AGATTCTTTCTTCCTTTTGAAAAAGTGAGTGCCTAGGGAGATTAGAGTATCGGTCGA | 0.567 log2 normalized intensity
GTAATGACATGCAGTATGGGGACTTTGGACGCCTAGGGAGATTAGAGTATCGGTCGA | 7.1 log2 normalized intensity

Sequence | binding signal
GCCTGTCACCCAACCTCACCTAACCACATTGCCTAGGGAGATTAGAGTATCGGTCGA | 1.21 log2 normalized intensity
GTGGGAGAAAGCTTTGGACTTTGGGCTGTGGCCTAGGGAGATTAGAGTATCGGTCGA | 6.47 log2 normalized intensity
CAAGCTGACAAACATGTATCAGTGATAGACGCCTAGGGAGATTAGAGTATCGGTCGA | -0.0274 log2 normalized intensity
CCTGAGCCTGGACCTTGGAATGTCAAGATTGCCTAGGGAGATTAGAGTATCGGTCGA | 3.05 log2 normalized intensity
ACAGCACTTAGGGTTCAAAGGTTGTTGAGCGCCTAGGGAGATTAGAGTATCGGTCGA | 6.67 log2 normalized intensity
GCGTAGCCCAAAGGTCAGTCTGCAGCTAATGCCTAGGGAGATTAGAGTATCGGTCGA | 3.36 log2 normalized intensity
GTGAACTTTGCCCTCTCTTTCTGGAACCTAGCCTAGGGAGATTAGAGTATCGGTCGA | 5.67 log2 normalized intensity
GCAGTTTTTGATCAAGGAGGACTTTGGAATGCCTAGGGAGATTAGAGTATCGGTCGA | 7.54 log2 normalized intensity
TCACAAAGGGCTGAGGTTAAAGTCCACATTGCCTAGGGAGATTAGAGTATCGGTCGA | 8.03 log2 normalized intensity
AACTATGCAGTGTCCATGGTGACCATGTGAGCCTAGGGAGATTAGAGTATCGGTCGA | 1.71 log2 normalized intensity
TGATTATTTGTGAAGGCATTATTGGTGAAAGCCTAGGGAGATTAGAGTATCGGTCGA | 0.974 log2 normalized intensity
GCCAGCCAGGGCCACCCATCAGTGGACTTTGCCTAGGGAGATTAGAGTATCGGTCGA | 7.34 log2 normalized intensity
TAGGTTTGTGAGTCCAAAGGTCAGCCGGGGGCCTAGGGAGATTAGAGTATCGGTCGA | 8.36 log2 normalized intensity
CTGAGGAAGTGCTGACCTTTGGTCTAAACCGCCTAGGGAGATTAGAGTATCGGTCGA | 6.93 log2 normalized intensity
CCGTTAGCCAATATTTGCAAGGCTGTTGGCGCCTAGGGAGATTAGAGTATCGGTCGA | -0.823 log2 normalized intensity
GCCAAGGGCAGTGTTTGCCCAGCTTGAATCGCCTAGGGAGATTAGAGTATCGGTCGA | -0.771 log2 normalized intensity
TTTCTGTCCAGAGTTTAAATGACCTCTGCCGCCTAGGGAGATTAGAGTATCGGTCGA | 4.72 log2 normalized intensity
TAAAATGGACTTTGTGGGCCAAAAGCAGCCGCCTAGGGAGATTAGAGTATCGGTCGA | 2.65 log2 normalized intensity
CTTTCTTTGTCTGTGTAGACTCATCTGGTGGCCTAGGGAGATTAGAGTATCGGTCGA | 1.89 log2 normalized intensity
